FECH block = inhibitors of human ferrochelatase; P22830; purified FECH, Ni-mesoporphyrin absorbance 550 nm; calls only at 10 µM (by protocol); 20,000 tested, 3.3% active;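 active means enzyme reaction rate more than 3 SD below the solvent-only control wells on the same plate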;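 further: lower slope than DMSO wells means FECH inhibition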
An asterisk follows results filed as active. The entries come from a sample that favours hits as a whole.

`Cc1ccc(Cl)cc1NCc1cc(=O)n2[nH]c(NCc3ccccc3)nc2n1` gave FECH block active.
O=C1CC(=O)Nc2cc(S(=O)(=O)N3CCCCC3)ccc2N1 was read as FECH block inactive.
`CC(=O)c1ccc(NC(=O)c2nc3ccccc3n(C)c2=O)cc1` gave FECH block inactive.
`COC(=O)CN(C)c1nccc(C2CCCC2)n1` gave FECH block inactive.
Cc1ccc(CN2c3ccccc3-c3nc(SCC(=O)Nc4ccc(F)c(Cl)c4)ncc3S2(=O)=O)cc1 was read as FECH block active.
CN(Cc1ccccc1)c1ncc(NS(=O)(=O)c2cccc(F)c2)cc1C(=O)O was read as FECH block inactive.
For Cc1ccsc1S(=O)(=O)NC(CC(C)C)c1nnc2n1CCNCC2 (stereo not given) the results were FECH block inactive.
O=C(CCC(=O)N1CC[C@@]2(O)CCCC[C@H]2C1)NC1CCCCCCC1 was read as FECH block inactive.
For CCC(Nc1ccccc1)c1nc(C2CCC2)no1 (stereo not given) the results were FECH block inactive.
Screening O=C(c1ccc(Cn2ccnc2)o1)N1CCCC1c1ccccn1 (stereo not given) returned FECH block inactive.
Screening COCC1(C(=O)N2CCN(CCc3ccncc3)CC2)CCC1 returned FECH block inactive.
CCCNC(=O)NCc1cc(C)cc2c(C)c(CC)[nH]c12 was read as FECH block inactive.
Screening CCN1CCN(C(=O)c2ccc3oc(=O)n(Cc4ccc(C)cc4)c3c2)CC1 returned FECH block inactive.
CS(=O)(=O)N1CCN(c2cc(-c3cccc(F)c3)ncn2)CC1 was read as FECH block inactive.
For O=C(CN1c2ccc(Br)cc2-c2ccccc2S1(=O)=O)Nc1cccnc1 the results were FECH block active.
For CCc1csc(CNC(=O)c2ccc(-c3ncn[nH]3)cc2)n1 the results were FECH block inactive.
`CNC(=O)c1ccc(Cn2c(=O)c3cc(OC)c(OC)cc3n(CC(=O)NC3CCCC3)c2=O)cc1` gave FECH block active.
Screening Cc1ccc(-n2c(CN3CCN(S(C)(=O)=O)CC3)nc3cccnc32)cc1 returned FECH block inactive.
Screening CCCc1c(C)nc2ncnn2c1Sc1ccc(NC(=O)c2ccc(OC)c(OC)c2)cc1 returned FECH block active.
For Cc1ccc(Nc2cc(C)nc(Nc3ccc(NC(=O)c4ccc(C)c(C)c4)cc3)n2)cc1 the results were FECH block inactive.
COc1ccc(C)cc1Nc1nc(-c2nnc(-c3ccc(C)cc3)o2)nc2ccccc12 was read as FECH block inactive.
Screening CCc1cc(CN(C)C(=O)CN2CCOc3ccccc3C2)on1 returned FECH block inactive.
Cc1nc2nc(CN(C(=O)c3ccc(F)cc3)c3ccccc3)nn2c(C)c1Cl was read as FECH block inactive.
`O=C(NCCCN1CCCc2ccccc21)c1cn(-c2ccccc2)nn1` gave FECH block inactive.
For CN(C)c1nc2ncnc(SCC(=O)Nc3ccccc3F)c2s1 the results were FECH block inactive.
For COc1ccccc1NC(=O)CN1CCCN(Cc2cccc(C)c2)S1(=O)=O the results were FECH block active.
For CC(=O)Nc1ccc(NS(=O)(=O)c2cc(N3C(=O)CCS3(=O)=O)ccc2C)cc1 the results were FECH block inactive.
For O=C(NCCn1c(-c2ccncc2)nc2cccnc21)Nc1ccccc1Br the results were FECH block inactive.
For CCc1nccn1CCC(=O)N1CCCC2(CNC(=O)O2)C1 (stereo not given) the results were FECH block inactive.
`COc1ccc(S(=O)(=O)NCc2nc3cccnc3n2C2CC2)cc1` gave FECH block active.
For COc1cccc(OC)c1C(=O)NCc1nc2cccnc2n1Cc1ccc(C)cc1 the results were FECH block inactive.
